From PubChem BioAssay AID720541 (National Center for Advancing Translational Sciences (NCATS), 2013)
About 420 (32%) of roughly 1,300 compounds were called active. Roughly 32% stayed inconclusive and do not appear here. The list shows a part of the results. Unmarked numbers belong to inactive results. Calls follow the shape of the dose curve; as a rule, active = well fitted inhibition curve with a large enough effect; inconclusive = small, poorly fitted or top-dose-only effect; inactive = no such curve, though single readings can be large or run the other way.

Molecular target: C-terminal-binding protein 1 (Homo sapiens) (UniProt Q13363)
Test: qHTS for Inhibitors of the Phosphatase Activity of Eya2: Carboxyl-terminal binding protein (CtBP) Counterscreen for Cherry-picked Compounds; also: nearly all actives have a fitted effect of over 65% in size
Conditions: purified protein-protein binding, AlphaScreen, 3 h; series mostly up to 46.1 µM; activity change, negative = inhibition: at the top concentration
Excerpt: The Eya protein family is an essential co-activator of the Six1 transcription factor. Six1 is a developmental gene that is abnormally re-expressed in a large percentage of breast cancers. This over-expression plays a causal role in the initiation and metastatic development of breast cancers. The Eya family of protein is also found to contain a unique HAD phosphatase domain with protein tyrosine phosphatase activity which can potentially play a role in Six1-mediated breast tumorigenesis. Recently, Eya2 is found to dephosphorylate the histone variant H2AX and direct cells towards DNA repair instead of apoptosis in the event of DNA damage.
A 1536 well format, fluorescence based qHTS assay was developed and used to target the phosphatase activity of Eya2 (AID 488837). In addition, a CtBP counterscreen was developed using the AlphaScreen technology to evaluate compound selectivity to target […]. The data herein reports the activity of the cherry-picked compounds against the CtBP AlphaScreen. Compounds that are active or have > 100 fold selectivity vs. the Eya2 activity were excluded for further characterization. Inactivity is the desired outcome for the CtBP counterscreen.
NIH Chemical Genomics Center [NCGC]
NIH Molecular Libraries Probe Centers Network [MLPCN]
Assay Submitter (PI): Rui Zhao, University of Colorado Denver
Four microliters of reagent (25 nM GST-E1A, 25 nM CtBP-6x HIS) was dispensed in a 1536 well Greiner plates. Twenty-three nanoliter of test compounds (final concentration of 2.5 nM - 46 uM) and positive control E1A peptide inhibitor (final concentration of 0.14 nM - 4.6 uM) were added to the plates using the Kalypsys pintool equipped with a 1536 pin head. The plates was then incubated at room temperature for 2 hours followed by addition of 1 uL Alpha bead donor / acceptor mix (20 ug/mL final concentration). The assay plates were incubated for additional 1 hour at room temperature and protected from light. The AlphaScreen signal was obtained using the PerkinElmer EnVision plate reader using the 680 nm excitation and 520 - 620 nm emission filters. The data was normalized to the E1A peptide inhibitor for maximum inhibition and DMSO treated wells as negative control.
% is scaled to controls: 0 for no effect and ±100 for the full control effect; potency is read from the fitted curve at half-maximal effect.

Row | SMILES | Potency | activity change, negative = inhibition [%]
1 | COC1C(O)C(C)OC(OC2C(Oc3cccc4c(O)c5c(=O)oc6ccc(C)c7c(=O)oc(c34)c5c67)OC(C)C(O)C2O)C1O (stereo not drawn) | – | -2.9
2 | CNc1ccc2nc3ccccc3[n+](C)c2c1 | 8.49 µM (active) | –
3 | C=C1C(=O)O[C@@H]2C[C@@H](C)[C@@H]3C=CC(=O)[C@@]3(C)[C@@H](OC(=O)CC(=O)O[C@H]3[C@@H]4C(=C)C(=O)O[C@@H]4C[C@@H](C)[C@@H]4C=CC(=O)[C@]43C)[C@H]12 | 8.49 µM (active) | –
4 | O=C(O)CCCOc1ccc(Cl)cc1Cl | – | 8.85
5 | N[C@@H](Cc1cc(I)c(O)c(I)c1)C(=O)O | 8.49 µM (active) | –
6 | CCOC(=O)c1cc2c(cn1)[C@@H](CCO)NC2 | – | -5.64
7 | Cc1c(C(=O)c2cccc3ccccc23)c2cccc3c2n1[C@H](CN1CCOCC1)CO3 | – | -29.2
8 | Cc1c(N=Nc2c(O)[nH]c(=O)[nH]c2=O)c(=O)n(-c2ccccc2)n1C | 2.13 µM (active) | –
9 | O=C(O)c1cc[c]([Sb](=[O])([OH])[OH])cc1[N+](=O)[O-] | – | 13.1
10 | COC(=O)C1=C(c2ccc(F)cc2OCc2ccccc2)C[C@@H]2CC[C@H]1N2C(=O)NCc1ccc(N(C)C)cc1 | 10.7 µM (active) | –
11 | CC(N)[C@H](O)c1ccc(O)c(O)c1 (stereo partly drawn) | – | -0.819
12 | CCOc1ccc(N2C(=O)/C(=C/c3ccc(C)o3)C(=O)NC2=S)cc1 | – | -16.5
13 | COc1cccc2c1C(=O)c1c(O)c3c(c(O)c1C2=O)C[C@@](O)(C(=O)CO)C[C@@H]3O[C@H]1C[C@H](N)[C@H](OC2CCCCO2)[C@H](C)O1 (stereo partly drawn) | 7.57 µM (active) | –
14 | O=C(Cc1ccccc1)c1ccccn1 | 10.7 µM (active) | –
15 | CN(C)c1ccc(N=Nc2ccccc2)cc1 | 4.78 µM (active) | –
16 | COc1ccccc1N1CCN(CCc2c[nH]c3cc4c(cc23)OCO4)CC1 | 13.5 µM (active) | –
17 | C=CCN1C(=O)/C(=C/c2ccc(Br)s2)C(=O)NC1=S | – | 1.73

Row | SMILES | Potency | activity change, negative = inhibition [%]
18 | O=C1NC(=O)N(c2ccc(Br)cc2)C(=O)/C1=C/c1ccsc1 | – | 2.99
19 | Cc1ccc2c(C)c3ccc4ccccc4c3c[n+]2c1 | 13.5 µM (active) | –
20 | Cc1nc2ccccc2c(=O)n1-c1ccc(Cl)cc1[N+](=O)[O-] | – | -0.976
21 | Cc1cc(/C=C2\C(=O)NC(=O)N(c3ccc(Br)cc3)C2=O)c(C)n1-c1cc(C(=O)O)cc(C(=O)O)c1 | – | -7.75
22 | CN(C)c1ccc(C=C2C=CC=C2)cc1 | – | -34.8
23 | COC(=O)C1=C(c2cccc(OCc3ccccc3)c2)C[C@@H]2CC[C@H]1N2C(=O)NCCCc1ccccc1 | – | -1.51
24 | O=C1NC(=S)NC(=O)C1=Cc1ccc(Br)s1 | – | -0.756
25 | COc1ccc(-c2cc(=NCCC(=O)O)c3cc(C)ccc3o2)cc1 | 10.7 µM (active) | –
26 | C[C@H]1CCC[C@H](O)CCCCCc2cc(O)cc(O)c2C(=O)O1 | – | -6.77
27 | CCOC(=O)CCCc1cc[c]([Sb](=[O])([OH])[OH])cc1 | – | -6.8
28 | CCC(COC(=O)c1cc(OC)c(OC)c(OC)c1)(c1ccccc1)N(C)C (stereo not drawn) | – | -23.3
29 | Cc1ccc(/C=C2\C(=O)NC(=S)N(c3cccc(F)c3)C2=O)o1 | – | -19.9
30 | CCOc1cc2c(cc1OCC)-n1cccc1C(c1ccc(F)cc1)NC2 (stereo not drawn) | – | -7.78
31 | O=C1NC(=O)N(c2ccc(Cl)cc2)C(=O)/C1=C\c1ccc(Sc2nc3ccccc3[nH]2)o1 | – | -15.3
32 | CN(C)S(=O)(=O)c1ccc(C(=O)NNc2nc(-c3ccccc3)c3cc(Br)ccc3n2)cc1 | 8.49 µM (active) | –
33 | COC(=O)C1=C(C)NC(C)=C(C(=O)OC)C1c1ccccc1[N+](=O)[O-] | 10.7 µM (active) | –
